In PubChem BioAssay (NCATS):
Inconclusive results are not listed. Calls come from the whole dose curve; as a rule, active = well fitted curve in either direction with a large enough effect (not every such curve was filed as active); inconclusive = small, poorly fitted or top-dose-only effect, or another doubt; inactive = flat fitted curve, though single readings scatter.

Test: NFAT Signaling Pathway (AID 444);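 note: carbachol stimulus at about its EC50 of 1 µM final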
Conditions: Jurkat NFAT-bla M1, carbachol, beta-lactamase ratio, 5 h; at 17.2 µM (top of the series) unless noted
Outline: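 Jurkat cells carrying an NFAT-driven β-lactamase reporter and co-transfected muscarinic M1 receptor were treated with compound plus carbachol (1 uM final, an EC50 level) for 5 h at 37 °C. CCF4 loading followed for 1 h at RT; 460/530 nm ratio gave %activity.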
% is set by controls: 0 for no effect and ±100 for the full control effect.

Activity change, negative = inhibition, inactive:
C/C=C/c1ccccc1OCc1ccc(C(=O)O)o1 -2.78%
COc1ccc(-c2cn3ccsc3n2)cc1 4.22%
COc1ccc(C2C(C(C)=O)=C(O)C(=O)N2c2nccs2)cc1OC (stereo not drawn) 21.8%
Cc1cc(/C(O)=C2\C(=O)C(=O)N(CCN(C)C)C2c2ccncc2)ccc1OCc1ccccc1 (stereo not drawn) 17.3%
COCc1n[nH]c(=S)n1-c1cccc2ccccc12 1.36%
CSc1nnc2n(C3CCCCC3)c(=O)c3c4c(sc3n12)CCCC4 3.83%
C=C1[C@@H](C)C2[C@H](Cc3ccccc3)NC(=O)[C@]23OC(=O)CC[C@H](O)CCC[C@H](C)C/C=C/[C@H]3[C@@H]1O (stereo partly drawn) -7.27%
C=CCSc1nc(C)c(CC=C)c(=O)[nH]1 -22.4%
CCN(CC)CCN1C(=O)C(=O)/C(=C(/O)c2c(C)[nH]c(C(=O)OC)c2C)C1c1ccccc1 (stereo not drawn) -8.53%
COC(=O)CSc1ncnc2c1sc1nc(-c3ccco3)c3c(c12)CC(C)(C)OC3 -26.7%
COc1ccc(OCC(O)CN2C(=O)NC(C)(C)C2=O)cc1 (stereo not drawn) 0.93%
CCC(NC(=O)NC1=NCCS1)(C(F)(F)F)C(F)(F)F -10%
CCOC(=O)c1c(C)n(C)c2ccc(OC)c(NC(=O)CCN3CCSCC3)c12 4.14%
CCOC(=O)c1cc2c(=O)n3ccccc3nc2n(Cc2ccccc2Cl)c1=N 1.14%

Test: Stat Signaling Pathway (AID 446);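 note: ME-180 cervical cancer cells given 40 pM IL-6 alongside compound; SIE-controlled beta-lactamase reporter measured as 460/530 nm FRET emission ratio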
Conditions: ME-180 (cervical carcinoma) SIE beta-lactamase reporter, IL-6 stimulated, 5 h; at 17.2 µM (top of the series) unless noted
Outline: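 Normalization used AC90 stimulation (300 pM IL-6) and AC90 inhibition (125 nM pan-JAK inhibitor at 40 pM IL-6). The underlying signal is SIE-driven beta-lactamase in ME-180 cells after 5 h IL-6 exposure with compound.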

activity, negative = inhibition, inactive:
CCC1=Nc2ccccc2NC2=C1C(=O)CCC2 -3.13%
CC(C)c1nc2n[nH]c(N)c2c2c1CCCC2 -2.14%
Cc1noc(NS(=O)(=O)c2ccc(NC(=O)COc3ccccc3)cc2)c1C -0.515%
c1cc2c(cc1C1=Nn3c(nnc3C3CCCCC3)SC1)OCO2 -7.03%
C[C@@H]1C[C@H](Nc2ccccc2)c2ccccc2N1C(=O)c1cccnc1 -2.73%
Cc1cc(=O)oc(C)c1C(=O)N1CCN(C)CC1 5.89%
CC(C)c1cc(NCCCN2CCOCC2)n2c(nc3ccccc32)c1C#N 0.608%
Cc1cc(-c2ccc(F)cc2)nc2cc(C(N)=O)nn12 -7.09%
Cc1cc(C)n(-c2nnc(C)n2/N=C/c2ccco2)n1 2.31%
CC(=O)c1c(N)nc2n(c1=O)CCCCC2 9.48%
FC(F)(F)c1cccc(N2CCc3cn[nH]c32)c1 -1.19%
O=C(NCCO)C1(c2ccccc2)CCCC1 2.26%
COc1ccccc1C(CC(=O)Nc1nccs1)c1ccco1 (stereo not drawn) -11.3%
c1ccc(Cc2nn[nH]n2)cc1 8.05%
CC(=O)c1ccc(C#CC(C)(C)O)s1 2.81%
COC(=O)C1=C(N)Oc2cc(C)oc(=O)c2C1c1ccncc1 (stereo not drawn) 0.284%
N#Cc1nc(-c2cccs2)oc1NCCN1CCOCC1 5.17%
COc1cccc2c(=O)c(SC(F)(F)C(F)C(F)(F)F)c(C)[nH]c12 (stereo not drawn) 2.33%
Cc1[nH]nc2cn[nH]c12 4.46%
COc1ccc(CCNC(=O)c2ccc(=O)[nH]n2)cc1OC 3.06%
CCOC(=O)c1ccccc1OCc1cc(/C=N/n2cncn2)ccc1OC -6.04%
COC(=O)C(NC(=O)c1ccccc1)(Nc1nccs1)C(F)(F)F (stereo not drawn) 5.62%
CC1(c2ccco2)NC(=O)NC1=O (stereo not drawn) 5.48%
Cn1ncc(N=Cc2ccccc2O)c1C(=O)Nc1ccccc1 0.0885%
CC12CN3CC(C)(CN(C1)C3c1ccc(Cl)cc1Cl)C2O (stereo not drawn) 3.23%
C/C=C/c1ccccc1OCc1ccc(C(=O)O)o1 -2.17%
COc1ccc(-c2cn3ccsc3n2)cc1 -5.92%
COc1ccc(C2C(C(C)=O)=C(O)C(=O)N2c2nccs2)cc1OC (stereo not drawn) 3.64%
Cc1cc(/C(O)=C2\C(=O)C(=O)N(CCN(C)C)C2c2ccncc2)ccc1OCc1ccccc1 (stereo not drawn) 4.75%
COCc1n[nH]c(=S)n1-c1cccc2ccccc12 0.355%
CSc1nnc2n(C3CCCCC3)c(=O)c3c4c(sc3n12)CCCC4 14.1%
C=C1[C@@H](C)C2[C@H](Cc3ccccc3)NC(=O)[C@]23OC(=O)CC[C@H](O)CCC[C@H](C)C/C=C/[C@H]3[C@@H]1O (stereo partly drawn) -14.9%
C=CCSc1nc(C)c(CC=C)c(=O)[nH]1 0.0275%
CCN(CC)CCN1C(=O)C(=O)/C(=C(/O)c2c(C)[nH]c(C(=O)OC)c2C)C1c1ccccc1 (stereo not drawn) -3.34%
COC(=O)CSc1ncnc2c1sc1nc(-c3ccco3)c3c(c12)CC(C)(C)OC3 -10.8%
COc1ccc(OCC(O)CN2C(=O)NC(C)(C)C2=O)cc1 (stereo not drawn) 9.74%
CCC(NC(=O)NC1=NCCS1)(C(F)(F)F)C(F)(F)F 15.4%
CCOC(=O)c1c(C)n(C)c2ccc(OC)c(NC(=O)CCN3CCSCC3)c12 7.06%
CCOC(=O)c1cc2c(=O)n3ccccc3nc2n(Cc2ccccc2Cl)c1=N 2.43%
